Unmarked numbers belong to inactive results. Results filed as inconclusive are left out. Activity calls are given as the source filed them. Unless noted, calls come from the whole dose curve; as a rule, active = well fitted curve in the direction sought with a large enough effect; inconclusive = small, poorly fitted or top-dose-only effect, or another doubt; inactive = no such curve, though single readings can be large; an effect the other way counts as inactive or inconclusive.
Tested on: not listed separately
Test: qHTS for small molecule inhibitors of Yes1 kinase: Counter Assay (AID 686950);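 note: no kinase present so only ADP-Glo detection of a fixed ADP amount is tested; luminescence from ADP-Glo reporting ADP in a fixed ATP and ADP mixture; 0% = DMSO wells with ATP plus ADP and -100% = ATP-only wells without ADP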
Conditions: series mostly up to 76.9 µM; activity change, negative = inhibition: at the top concentration
Procedure, shortened: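 Luminescence read-out from ADP-Glo quantifies a fixed ADP amount (0.02 mM ADP with 0.08 mM ATP) after 60 min at room temperature; signal is normalized between DMSO wells with ATP/ADP and with 0.1 mM ATP alone.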

Row | Structure (SMILES) | activity change, negative = inhibition [%] | outcome
1 | N#Cc1cc(NC(=O)Nc2nnc(-c3ccncc3)s2)ccc1-c1cn[nH]c1 | 3.63 | 
2 | COc1cc(C)c(Sc2cnc(NC(=O)c3ccc(CNC(C)C(C)(C)C)cc3)s2)cc1C(=O)N1CCN(C(C)=O)CC1 (stereo not given) |  | inactive
3 | N#Cc1c(NC(=O)c2cccc3ccccc23)sc2c1CCCC2 | 1.13 | 
4 | Cn1c(Nc2ccc(C(F)(F)F)cc2)nc2cc(Oc3ccnc(-c4ncc(C(F)(F)F)[nH]4)c3)ccc21 | -5.95 | 
5 | C=CCNC1=C2C[C@@H](C)C[C@H](OC)[C@@H](O)[C@@H](C)C=C(C)[C@H](OC(N)=O)[C@@H](OC)C=CC=C(C)C(=O)NC(=CC1=O)C2=O | -5.9 | 
6 | N#Cc1ccc(COC[C@H]2O[C@@H](n3c(NCc4ccc(Cl)c(Cl)c4)nc4c(N)ncnc43)[C@@H](O)[C@@H]2O)cc1 | 3.94 | 
7 | COc1cc2c(cc1OC)[C@@H]1C(=O)c3ccc4c(c3O[C@@H]1CO2)C=CC(C)(C)O4 | -12.9 | 

Tested on: not listed separately
Test: qHTS for compounds that reverse cellular toxicity of Amyloid beta (A-beta) peptide in yeast: LOPAC Validation Assay (AID 720559);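 note: plate controls were DMSO for no effect and equimolar ferric chloride plus clioquinol rescue for full effect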
Conditions: yeast expressing A-beta; series mostly up to 46.1 µM; growth rescue, positive = activation: at the top concentration
Procedure, shortened: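 Yeast expressing toxic A-beta grown with pinned compounds at 30 C for 48 hr. Growth measured as absorbance at 600 nm; data normalized to DMSO and to an equimolar FeCl3/clioquinol mixture as positive control.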

Row | Structure (SMILES) | growth rescue, positive = activation [%]
8 | CN[C@H](CC(C)C)C(=O)N[C@H]1C(=O)N[C@@H](CC(N)=O)C(=O)N[C@@H]2C(=O)N[C@H]3C(=O)N[C@H](C(=O)N[C@H](C(=O)O)c4cc(O)cc(O)c4-c4cc3ccc4O)[C@H](O)c3ccc(c(Cl)c3)Oc3cc2cc(c3O[C@@H]2O[C@H](CO)[C@@H](O)[C@H](O)[C@@H]2O[C@H]2C[C@](C)(N)[C@H](O)[C@H](C)O2)Oc2ccc(cc2Cl)[C@H]1O | -2.46
9 | O=c1[nH]c(=O)n([C@H]2C[C@@H](O)[C@@H](CO)O2)cc1C=CBr | -5.48
10 | COc1ccc2cc([S+]([O-])Cc3ncc(C)c(OC)c3C)nc2c1 | -61.4

Tested on: not listed separately
Test: qHTS for Activators of Parkin Expression: LOPAC Validation Assay (NLuc Reporter) (AID 720572;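 note: 0% = DMSO and 100% = positive control compound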)
Conditions: Parkin promoter NanoLuc reporter cells, luminescence, percent of positive control, DMSO as zero; series mostly up to 46.1 µM; activation: at the top concentration
Procedure, shortened: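 Parkin promoter-driven FLuc/NLuc neuronal reporter cells; 24 h plating, 7-pt dose response, 24 h at 37 C/5% CO2; FLuc then NanoLuc reagent, 10 min each, luminescence; DMSO/positive control normalized.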

Row | Structure (SMILES) | activation [%]
11 | CN[C@H](CC(C)C)C(=O)N[C@H]1C(=O)N[C@@H](CC(N)=O)C(=O)N[C@@H]2C(=O)N[C@H]3C(=O)N[C@H](C(=O)N[C@H](C(=O)O)c4cc(O)cc(O)c4-c4cc3ccc4O)[C@H](O)c3ccc(c(Cl)c3)Oc3cc2cc(c3O[C@@H]2O[C@H](CO)[C@@H](O)[C@H](O)[C@@H]2O[C@H]2C[C@](C)(N)[C@H](O)[C@H](C)O2)Oc2ccc(cc2Cl)[C@H]1O | -4.32
12 | O=c1[nH]c(=O)n([C@H]2C[C@@H](O)[C@@H](CO)O2)cc1C=CBr | -0.776
13 | COc1ccc2cc([S+]([O-])Cc3ncc(C)c(OC)c3C)nc2c1 | 3.59

Tested on: not listed separately
Test: qHTS for Activators of Parkin Expression: LOPAC Validation Assay (FLuc Reporter) (AID 720573;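 note: 0% = DMSO and 100% = positive control compounds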)
Conditions: Cell line, PRKN promoter firefly luciferase reporter, vehicle wells = 0, positive control = 100%; series mostly up to 46.1 µM; activation: at the top concentration
Procedure, shortened: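 Neuronal cell line stably expressing FLuc/NLuc coincidence reporter under the Parkin promoter, 1,500 cells/well, dosed 24 h after seeding in 7-point series for 24 h at 37 C. FLuc luminescence read; normalized to DMSO and positive control (100%).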

Row | Structure (SMILES) | activation [%]
14 | CN[C@H](CC(C)C)C(=O)N[C@H]1C(=O)N[C@@H](CC(N)=O)C(=O)N[C@@H]2C(=O)N[C@H]3C(=O)N[C@H](C(=O)N[C@H](C(=O)O)c4cc(O)cc(O)c4-c4cc3ccc4O)[C@H](O)c3ccc(c(Cl)c3)Oc3cc2cc(c3O[C@@H]2O[C@H](CO)[C@@H](O)[C@H](O)[C@@H]2O[C@H]2C[C@](C)(N)[C@H](O)[C@H](C)O2)Oc2ccc(cc2Cl)[C@H]1O | -4.44
15 | O=c1[nH]c(=O)n([C@H]2C[C@@H](O)[C@@H](CO)O2)cc1C=CBr | -7.21
16 | COc1ccc2cc([S+]([O-])Cc3ncc(C)c(OC)c3C)nc2c1 | -3.78

Tested on: not listed separately
Test: qHTS assay for small molecule agonists of the antioxidant response element (ARE) signaling pathway measured by Nrf2-dependant transcriptional activity (AID 720636; active = well fitted curve in the direction sought with a large enough effect in the repeat runs; an effect the other way counts as inactive or inconclusive;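 note: HepG2 cells with an ARE-driven luciferase reporter; % of control where 0% means no effect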)
Conditions: ARE-luc HepG2, Nrf2 luciferase reporter, 16 h; series mostly up to 92.4 µM; activation: at the top concentration
Procedure, shortened: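 ONE-Glo luminescence, read 30 min after reagent addition at room temperature, reflected ARE reporter activity in HepG2 cells that had been incubated with compound for 16 hr at 37 C in 1% dialyzed FBS.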

Row | Structure (SMILES) | activation [%]
17 | CC(C=CC1=C(C)CCCC1(C)C)=CC=CC(C)=CC(=O)Nc1ccc(O)cc1 | -4.32
18 | C[C@]12CC[C@@H]3c4ccc(O)cc4CC[C@H]3[C@H]1CC[C@H]2O | 0.147
19 | OC[C@@H](O)[C@@H](O)[C@H](O)[C@@H](O)CO | 0.25
20 | Cc1cc(O)c2c(c1)C(=O)c1cccc(O)c1C2=O | 1.2

Tested on: not listed separately
Test: qHTS assay for small molecule agonists of the antioxidant response element (ARE) signaling pathway measured by Nrf2-dependant transcriptional activity - cell viability counter screen (AID 720653; active = well fitted curve in the direction sought with a large enough effect in the repeat runs; an effect the other way counts as inactive or inconclusive; note: % is set by controls: 0 for no effect and ±100 for the full control effect)
Conditions: ARE-bla HepG2 viability, CellTiter-Glo ATP luminescence, 16 h; stronger effect = lower value
Excerpt: National Center for Advancing Translational Sciences [NCATS] NIH Chemical Genomics Center [NCGC] U.S. Environmental Protection Agency [EPA] National Institutes of Environmental Health Sciences [NIEHS] National Toxicology Program [NTP] Assay Overview: Oxidative stress has been implicated in the pathogenesis of a variety of diseases ranging from cancer to neurodegeneration. The antioxidant response element (ARE) signaling pathway plays an important role in the amelioration of oxidative stress. The CellSensor ARE-bla HepG2 cell line (Invitrogen) can be used for analyzing the Nrf2/antioxidant response signaling pathway. Nrf2 (NF-E2-related factor 2) and Nrf1 are transcription factors that bind to AREs and activate these genes. The CellSensor ARE-bla HepG2 cell line contains a beta-lactamase reporter gene under control of the Antioxidant Response Element (ARE) stably integrated into HepG2 cells. The activation of the report gene under culture conditions can be detected by fluorescence intensity. The cytotoxicity of the compounds against the ARE-bla HepG2 cell line was quantified by measuring the intracellular ATP content.
Assay Protocol Summary: ARE-bla HepG2 cells were dispensed at 2,000 cells/5 ul/well in 1536-well black wall/clear bottom plates using a Multidrop Combi (ThermoFisher Scientific, Waltham, MA) dispenser. After the assay plates were incubated at 37C/5% CO2 for 5 hrs, 23 nL of compounds dissolved in DMSO, positive controls or DMSO only was transferred to the assay plate by a pintool work station (Kalypsys, San Diego, CA). The plates were incubated at 37C/5% CO2 for 16 hrs. After 1 uL of LiveBLAzer B/G FRET substrate was added using a Flying Reagent Dispenser (FRD) (Aurora Discovery, San Diego, CA), the assay plates were incubated at room temperature for 2 hrs. The fluorescence intensity was measured by an Envision (PerkinElmer, Shelton, CT) plate reader. Cell viability using CellTiter Glo viability assay (Promega, Madison, WI) was also measured by adding 4 ul/well of CellTiter-Glo reagent into the same assay plate using a FRD. After 30 min incubation at room temperature, the luminescence intensity in the plates was measured using a ViewLux (PerkinElmer) plate reader.

Row | Structure (SMILES) | max response [%]
21 | C[C@]12CC[C@@H]3c4ccc(O)cc4CC[C@H]3[C@H]1CC[C@H]2O | -1.4
22 | OC[C@@H](O)[C@@H](O)[C@H](O)[C@@H](O)CO | 2.04
23 | Cc1cc(O)c2c(c1)C(=O)c1cccc(O)c1C2=O | -8.79
24 | O=C1c2cccc(O)c2C(=O)c2c(O)cc(CO)cc21 | 1.52

Biological target: T1, Hexokinase-4 (Homo sapiens) + Glucokinase regulatory protein (Homo sapiens) (UniProt P35557+Q14397)
Test: qHTS assay for inhibitors of recombinant human GCK-GKRP interaction: Diaphorase-coupled assay (AID 743205)
Conditions: G6PDH/diaphorase resorufin fluorescence; series mostly up to 57.5 µM; activity change, positive = activation: at the top concentration
Procedure, shortened: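 Compounds pre-incubated 20 min with substrate, then 10 nM GST-GCK with 10 nM FLAG-GKRP added. GCK activity coupled via G6PDH and diaphorase to resorufin (5 mM glucose, 0.4 mM ATP, 0.15 mM NADP+, pH 7.6), read kinetically over 30 minutes at Ex 525/Em 590 nm.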

T1 sequence (P35557 whole entry, looked up): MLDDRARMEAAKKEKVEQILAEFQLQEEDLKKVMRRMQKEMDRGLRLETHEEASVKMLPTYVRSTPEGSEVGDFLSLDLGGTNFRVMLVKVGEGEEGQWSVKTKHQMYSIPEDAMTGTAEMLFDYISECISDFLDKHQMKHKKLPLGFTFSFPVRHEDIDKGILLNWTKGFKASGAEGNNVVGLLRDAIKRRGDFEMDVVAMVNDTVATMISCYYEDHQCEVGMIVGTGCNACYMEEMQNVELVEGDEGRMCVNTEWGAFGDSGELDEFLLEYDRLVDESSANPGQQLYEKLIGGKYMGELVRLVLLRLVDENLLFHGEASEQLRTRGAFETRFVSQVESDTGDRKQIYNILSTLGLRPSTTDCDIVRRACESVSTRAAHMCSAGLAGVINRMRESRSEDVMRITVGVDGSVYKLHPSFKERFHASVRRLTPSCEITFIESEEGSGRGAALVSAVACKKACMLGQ
T1 sequence (Q14397 whole entry, looked up): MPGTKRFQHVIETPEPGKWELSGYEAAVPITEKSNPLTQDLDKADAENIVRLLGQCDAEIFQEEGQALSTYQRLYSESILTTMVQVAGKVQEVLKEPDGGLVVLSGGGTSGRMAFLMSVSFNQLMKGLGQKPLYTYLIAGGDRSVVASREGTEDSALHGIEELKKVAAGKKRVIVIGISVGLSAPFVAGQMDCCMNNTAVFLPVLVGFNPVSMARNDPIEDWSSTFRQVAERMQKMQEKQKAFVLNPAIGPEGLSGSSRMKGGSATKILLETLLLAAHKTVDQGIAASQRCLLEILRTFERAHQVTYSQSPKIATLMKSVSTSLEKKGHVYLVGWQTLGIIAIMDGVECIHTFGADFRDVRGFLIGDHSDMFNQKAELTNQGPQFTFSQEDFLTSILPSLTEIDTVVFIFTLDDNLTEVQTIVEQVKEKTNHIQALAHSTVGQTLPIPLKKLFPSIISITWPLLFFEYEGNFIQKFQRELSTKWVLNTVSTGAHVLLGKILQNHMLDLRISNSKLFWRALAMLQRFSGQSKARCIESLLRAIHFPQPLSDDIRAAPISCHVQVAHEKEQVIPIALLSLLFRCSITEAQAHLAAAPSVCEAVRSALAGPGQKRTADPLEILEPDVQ

Row | Structure (SMILES) | activity change, positive = activation [%]
25 | CN[C@H](CC(C)C)C(=O)N[C@H]1C(=O)N[C@@H](CC(N)=O)C(=O)N[C@@H]2C(=O)N[C@H]3C(=O)N[C@H](C(=O)N[C@H](C(=O)O)c4cc(O)cc(O)c4-c4cc3ccc4O)[C@H](O)c3ccc(c(Cl)c3)Oc3cc2cc(c3O[C@@H]2O[C@H](CO)[C@@H](O)[C@H](O)[C@@H]2O[C@H]2C[C@](C)(N)[C@H](O)[C@H](C)O2)Oc2ccc(cc2Cl)[C@H]1O | -5.44
26 | O=c1[nH]c(=O)n([C@H]2C[C@@H](O)[C@@H](CO)O2)cc1C=CBr | -7.36
27 | COc1ccc2cc([S+]([O-])Cc3ncc(C)c(OC)c3C)nc2c1 | -1.59

Biological target: T1, Hexokinase-4 (Homo sapiens) + Glucokinase regulatory protein (Homo sapiens)
Test: qHTS assay for inhibitors of recombinant human GCK-GKRP interaction: ADP-Glo assay (AID 743206);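 note: plate controls were DMSO plus enzyme for no effect and no enzyme for full effect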
Conditions: ADP-Glo luminescence, 60 min, 0% = vehicle-only wells with enzyme present; series mostly up to 76.9 µM; activity, positive = activation: at the top concentration
Procedure, shortened: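 GST-GCK and FLAG-GKRP (15 nM each in the dispensed mix, with 2 uM S6P) react with 0.4 mM ATP and 5 mM glucose (final) in Hepes pH 7.6 for 60 min at room temperature. ADP is measured by ADP-Glo luminescence.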

Row | Structure (SMILES) | activity, positive = activation [%]
28 | CN[C@H](CC(C)C)C(=O)N[C@H]1C(=O)N[C@@H](CC(N)=O)C(=O)N[C@@H]2C(=O)N[C@H]3C(=O)N[C@H](C(=O)N[C@H](C(=O)O)c4cc(O)cc(O)c4-c4cc3ccc4O)[C@H](O)c3ccc(c(Cl)c3)Oc3cc2cc(c3O[C@@H]2O[C@H](CO)[C@@H](O)[C@H](O)[C@@H]2O[C@H]2C[C@](C)(N)[C@H](O)[C@H](C)O2)Oc2ccc(cc2Cl)[C@H]1O | -2.37
29 | O=c1[nH]c(=O)n([C@H]2C[C@@H](O)[C@@H](CO)O2)cc1C=CBr | 5.11
30 | COc1ccc2cc([S+]([O-])Cc3ncc(C)c(OC)c3C)nc2c1 | 1.61
